The test system of one assay is JEG-3. Put plainly: Primary qHTS to identify gynecologic anti-cancer compounds using libraries of approved drugs and bioactive compounds (AID 1345084). Further: nearly all actives have a fitted effect of over 55% in size. Further: potency means the concentration at half of the fitted maximal effect. The following applies: Gynecologic cancer cell panel viability, ATPlite luminescence, 48 h; series mostly up to 57.5 µM. In a few lines: (§1)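 48 h compound exposure at 37 C, 5% CO2; five-point qHTS. ATPlite luminescence readout of cell ATP.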
On the technique in general: Quantitative high-throughput screening tests each substance at several concentrations.

In another assay the test system is OV90. The assay is described as above. The following applies: Gynecologic cancer cell panel viability, ATPlite luminescence, 48 h; series mostly up to 57.5 µM. In a few lines:
as §1

A further assay concerns PA-1. The description is as above. The following applies: Gynecologic cancer cell panel viability, ATPlite luminescence, 48 h; series mostly up to 57.5 µM. In a few lines:
as §1
(In ATP-based viability assays light output follows the ATP content of the culture.)

The subject of another assay is Tov-21-G. Described as above. The following applies: Gynecologic cancer cell panel viability, ATPlite luminescence, 48 h; series mostly up to 57.5 µM. Put shortly:
as §1

A further assay deals with Tov112D. Described as above. The following applies: Gynecologic cancer cell panel viability, ATPlite luminescence, 48 h; series mostly up to 57.5 µM. Put shortly:
as §1

A short description of assay [1]: Drug repurposing screens with cells derived from glioblastoma tumor samples (AID 1345199). Further: nearly all actives have a fitted effect of over 40% in size. Further: potency means the concentration at half of the fitted maximal effect. On activity, negative = cell killing: on the % scale 0 is the no-effect control and ±100 the full control effect. The following applies: GBM patient neurospheres viability, ATP luminescence, 48 h. Put shortly:
(§2)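 Four patient lines of CD133+ GBM neurospheres were screened at several concentrations; hits were retested in those lines plus three slower-growing GBM lines, using 48-hour treatment and ATP-based viability.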

In a further assay the test system is astro. The assay is described as above. The following applies: viability, ATP luminescence, 48 h; series mostly up to 45.9 µM. Put shortly: as §2
The subject of a further assay is Hek293T. The assay is described as follows: Primary qHTS to identify gynecologic anti-cancer compounds using libraries of approved drugs and bioactive compounds (AID 1345084). Further: nearly all actives have a fitted effect of over 55% in size. Further: potency means the concentration at half of the fitted maximal effect. The note with it: Gynecologic cancer cell panel viability, ATPlite luminescence, 48 h, control line for the selectivity index; series mostly up to 57.5 µM. In a few lines:
as §1

The test system of a further assay is SKOV3. The description is as above. The following applies: Gynecologic cancer cell panel viability, ATPlite luminescence, 48 h; series mostly up to 57.5 µM. Put shortly: as §1
A short description of assay [2]: qHTS assay for small molecule activators of the human pregnane X receptor (PXR) signaling pathway (AID 720659; call rule not given here; further: 0% is about no effect).
Setting [3] is: at 45.9 µM (top of the series), tumour line B.
Where [4] appears, read: at 45.9 µM (top of the series), tumour line D.
[5] abbreviates: at 46.1 µM (top of the series), tumour line C.

The structures appear in SMILES notation. Values joined by “and” are separate entries in the source; they are usually repeats but may differ in a detail not shown here. Equal entries are not always repeated. Unmarked numbers belong to inactive results. Results filed as inconclusive are left out. More than one record can exist for a structure, and the calls need not agree. Active and inactive are the calls of the source. Unless noted, the call rests on the fitted dose curve; in most records, active means well fitted curve in the direction sought with a large enough effect; inconclusive means small, poorly fitted or top-dose-only effect, or another doubt; inactive means no such curve, though single readings can be large; an effect the other way counts as inactive or inconclusive.

In the case of `C#C[C@]1(O)CC[C@H]2[C@@H]3CCC4=Cc5oncc5C[C@]4(C)[C@H]3CC[C@@]21C`, the Potency entry in the assay with JEG-3, with OV90, with Tov-21-G, with Tov112D and with astro was “inactive” each time. Further, the Potency in the assay with PA-1 is 10 µM (active). In addition, the activity, negative = cell killing in assay [1] (setting [3]) is -5.62%; in assay [1] (setting [4]), -8.01%; in assay [1] (at 46 µM (top of the series), tumour line A), -25.3%; in assay [1] (setting [5]), -28.8%.

On to `CCN(CC)CCNc1ccc(CO)c2sc3ccccc3c(=O)c12`, for which the Potency in the assay with Hek293T was 35.5 µM (active); with OV90 it was 35.5 µM (active); in the assay with PA-1, 28.2 µM (active).

As for `CN1CCc2cccc3c2[C@H]1Cc1ccc(O)c(O)c1-3`, the Potency entry with Hek293T, with OV90 and with SKOV3 was “inactive” each time. In assay [1] (setting [5]), the activity, negative = cell killing was -0.121%. Moreover, the Potency in assay [1] (tumour line A) was 11.2 µM (active); with astro, 20 µM (active).

Consider `C[N+]1(CC2COC(c3ccccc3)(C3CCCCC3)O2)CCCCC1` (stereo unspecified), for which the Potency result in the assay on Hek293T, in the assay on JEG-3, in the assay with SKOV3, in the assay with Tov-21-G, in the assay on Tov112D and with astro was “inactive” in each case.

Regarding `O=C(Nc1ccccc1)OCC(CN1CCCCC1)OC(=O)Nc1ccccc1` (stereo unspecified), the Potency result in the assay on JEG-3, in the assay with PA-1, in the assay on Tov-21-G and in the assay on Tov112D was “inactive” throughout. Further, the activity, negative = cell killing in [1] (at 20 µM (top of the series), tumour line C) was -1.96%. Besides, the values for the Potency in [1] (tumour line A) and in assay [1] (tumour line D) were 11.2 µM (active) and 10 µM (active), respectively.

For `CCN(CC)CCOc1ccc2c(c1)C(=O)c1cc(OCCN(CC)CC)ccc1-2`, the results for the Potency in the assay on OV90 and in the assay on Tov-21-G were 12.6 µM (active) and 22.4 µM (active), respectively. In addition, in the assay on astro, the Potency result was “inactive”.

On to `NC(N)=NCc1cccc(I)c1`, for which, in assay [1] (setting [3]), the activity, negative = cell killing is -24.3% and -14.8%. Further, the Potency in assay [1] (tumour line A) is 12.6 µM (active). Besides, the Potency result with astro was “inactive”.

Turning to `O[C@@H](c1cc(C(F)(F)F)nc2c(C(F)(F)F)cccc12)[C@H]1CCCCN1`, the Potency in the assay on SKOV3 was 25.1 µM (active); with astro it was 22.4 µM (active).

With `Cc1cc(CC(=O)O)c(C)n1-c1ccc(Cl)cc1`, the Potency entry in the assay with JEG-3, in the assay with OV90, with PA-1, in the assay with SKOV3, in the assay on Tov-21-G and in the assay on Tov112D was “inactive” in each case. Also, the Potency entry in the assay with astro is “inactive”. The figures for the activity, negative = cell killing in [1] (setting [3]) and in assay [1] (setting [4]) were -14.5% and 3.83%, respectively. Besides, in assay [1] (tumour line A), the Potency was 25.1 µM (active).

Consider `CN1CCN(CCC(=O)N2c3ccccc3Sc3ccc(C(F)(F)F)cc32)CC1`, for which the Potency in the assay on OV90 was 15.8 µM (active).

For `CCCCCCCCNC(C)C(O)c1ccc(SC(C)C)cc1` (stereo unspecified), the Potency result in the assay on Tov112D is “inactive”.

Turning to `CCC(CC)(CC(=O)Nc1cccc(/C=C/c2nc(C3CCC3)cs2)c1)C(=O)O`, the Potency result with SKOV3 and in the assay with Tov112D was “inactive” each time. Moreover, the Potency in the assay on astro was 15.8 µM (active).

`Oc1c(Cl)cc(Cl)c(Cl)c1Cc1c(O)c(Cl)cc(Cl)c1Cl`: the Potency is 8.91 µM (active) with Hek293T, 10 µM (active) in the assay on OV90, 11.2 µM (active) in the assay with PA-1 and 4.47 µM (active) with astro. In addition, the Potency entry in the assay on Tov-21-G is “inactive”. The compound was called inactive in assay [2].

Regarding `CCCCCCCCCCCCOCCOCCOCCOCCOCCOCCOCCOCCOCCO`, the Potency result with JEG-3, with Tov-21-G and in the assay on Tov112D was “inactive” throughout. The figures for the Potency with OV90 and in the assay on astro were 28.2 µM (active) and 3.16 µM (active), respectively.

Values taken from PubChem BioAssay (NCATS).
